Source: PubChem BioAssay (NCATS)
A number with no mark means an inactive call. Inconclusive results are not listed. Entries that show only a call come without a potency. Calls of active or inactive are those of the source. Unless noted, calls come from the whole dose curve; as a rule, active = well fitted inhibition curve with a large enough effect; inconclusive = small, poorly fitted or top-dose-only effect; inactive = no such curve, though single readings can be large or run the other way.

Assays:
[1] = biological target: Cytochrome P450 1A2 (Homo sapiens) (UniProt P05177); test: p450-cyp1a2 (AID 410; calls by dose curve; note: potency is the fitted concentration of half-maximal effect)
Cytochrome P450 1A2 (Homo sapiens), sequence (P05177 whole entry, looked up): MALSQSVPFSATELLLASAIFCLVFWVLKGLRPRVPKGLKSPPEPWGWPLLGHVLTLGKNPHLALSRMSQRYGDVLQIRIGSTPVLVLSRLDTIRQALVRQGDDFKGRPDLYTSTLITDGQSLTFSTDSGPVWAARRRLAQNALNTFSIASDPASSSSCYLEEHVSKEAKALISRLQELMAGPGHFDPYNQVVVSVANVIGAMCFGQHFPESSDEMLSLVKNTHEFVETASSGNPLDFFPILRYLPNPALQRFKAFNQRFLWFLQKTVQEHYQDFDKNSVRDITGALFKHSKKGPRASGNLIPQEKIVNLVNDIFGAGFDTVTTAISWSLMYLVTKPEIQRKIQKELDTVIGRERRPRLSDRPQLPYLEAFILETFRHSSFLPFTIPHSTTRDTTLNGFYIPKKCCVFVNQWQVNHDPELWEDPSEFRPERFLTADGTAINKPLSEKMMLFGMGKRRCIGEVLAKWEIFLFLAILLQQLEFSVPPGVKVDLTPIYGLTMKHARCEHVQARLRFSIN
Method in brief: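 Luminescent readout of luciferin formed from Luciferin-ME by human CYP1A2; data normalized against complete inhibition by 57 uM furafylline. Enzyme 20nM, substrate 100uM at Km, 100mM KPO4 buffer, 60 min reaction at room temperature.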

[2] = biological target: Glucocorticoid receptor (Homo sapiens) (UniProt P04150); test: GR-EFC Redistribution (AID 451; calls by dose curve; note: potency is the fitted concentration of half-maximal effect); settings: CHO-K1 GR-EFC translocation, beta-gal luminescence, 2 h
Glucocorticoid receptor (Homo sapiens), sequence (P04150 whole entry, looked up, the tested form may be a part): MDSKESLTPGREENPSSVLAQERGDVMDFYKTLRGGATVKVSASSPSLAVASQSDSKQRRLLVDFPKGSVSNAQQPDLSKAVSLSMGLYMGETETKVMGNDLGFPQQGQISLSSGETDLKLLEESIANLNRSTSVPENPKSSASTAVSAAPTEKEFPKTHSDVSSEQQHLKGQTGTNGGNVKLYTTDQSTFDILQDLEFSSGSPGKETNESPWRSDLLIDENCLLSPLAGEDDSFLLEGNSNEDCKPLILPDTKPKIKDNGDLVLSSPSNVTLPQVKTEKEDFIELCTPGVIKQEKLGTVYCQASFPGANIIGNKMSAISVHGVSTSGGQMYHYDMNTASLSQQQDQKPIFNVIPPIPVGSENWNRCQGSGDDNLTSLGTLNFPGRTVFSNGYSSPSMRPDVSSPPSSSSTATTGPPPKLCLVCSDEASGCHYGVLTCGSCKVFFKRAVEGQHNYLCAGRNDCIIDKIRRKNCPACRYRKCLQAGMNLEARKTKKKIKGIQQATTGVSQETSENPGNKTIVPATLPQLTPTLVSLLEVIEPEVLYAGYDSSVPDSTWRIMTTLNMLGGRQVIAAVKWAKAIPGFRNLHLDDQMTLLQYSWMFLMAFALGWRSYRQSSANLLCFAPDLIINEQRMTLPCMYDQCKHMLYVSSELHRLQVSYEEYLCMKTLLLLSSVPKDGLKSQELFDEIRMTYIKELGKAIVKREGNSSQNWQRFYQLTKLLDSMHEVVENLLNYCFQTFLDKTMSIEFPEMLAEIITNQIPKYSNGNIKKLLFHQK
Method in brief: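 Translocation of GR-ED fusion to nuclear EA restores b-gal, read by luminescence after 1 h room-temperature detection. Engineered CHO-K1 biosensor cells, 1,000/well, exposed 2 h at 37 C to titrations up to 46 uM final.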

[3] = biological target: Mitogen-activated protein kinase 10 (Mus musculus) (UniProt Q61831); test: JNK3 AlphaScreen Assay (AID 530; active = well fitted curve in either direction with a large enough effect, not every such curve was filed as active;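 note: kinase came from lysate of stimulated human HepG2 cells; signal reports phosphorylation of biotinylated GST-cJun 1-79 at Ser73 with 10 µM ATP; series mostly up to about 57 µM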)
Method in brief: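 Compound titrations were preincubated 15 minutes at room temperature with substrate, antibody and pre-activated JNK3-containing HepG2 lysate. Reactions were started with 10 uM ATP and stopped with EDTA-containing bead buffer for AlphaScreen detection.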

[4] = biological target: 3',5'-cyclic-AMP phosphodiesterase 4B (Homo sapiens) (UniProt Q07343); test: qHTS Assay for Inhibitors of PDE-IV (AID 607; active = well fitted activation curve with a large enough effect in the main read-out, with a control signal flat, not every such curve was filed as active)
3',5'-cyclic-AMP phosphodiesterase 4B (Homo sapiens), sequence (Q07343 whole entry, looked up): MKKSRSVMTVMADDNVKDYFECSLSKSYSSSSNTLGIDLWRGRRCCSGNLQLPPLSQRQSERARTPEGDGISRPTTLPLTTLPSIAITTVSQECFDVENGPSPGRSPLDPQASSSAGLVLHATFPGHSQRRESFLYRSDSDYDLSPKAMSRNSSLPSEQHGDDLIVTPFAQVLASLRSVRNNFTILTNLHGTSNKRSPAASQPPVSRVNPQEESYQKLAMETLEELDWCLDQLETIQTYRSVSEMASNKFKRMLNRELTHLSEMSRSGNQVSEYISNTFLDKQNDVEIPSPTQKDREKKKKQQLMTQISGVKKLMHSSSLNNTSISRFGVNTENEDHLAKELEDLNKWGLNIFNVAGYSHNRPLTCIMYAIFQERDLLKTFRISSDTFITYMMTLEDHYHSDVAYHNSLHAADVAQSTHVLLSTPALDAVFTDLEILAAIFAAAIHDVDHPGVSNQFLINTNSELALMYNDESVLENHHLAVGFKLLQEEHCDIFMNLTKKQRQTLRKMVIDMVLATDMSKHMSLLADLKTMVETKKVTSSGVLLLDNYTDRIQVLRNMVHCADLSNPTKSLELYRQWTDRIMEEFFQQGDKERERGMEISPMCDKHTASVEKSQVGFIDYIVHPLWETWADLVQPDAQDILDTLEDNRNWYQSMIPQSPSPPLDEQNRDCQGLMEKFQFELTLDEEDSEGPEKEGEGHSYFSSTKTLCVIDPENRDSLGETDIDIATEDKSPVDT
Method in brief: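 The readout is membrane depolarisation from a cAMP-sensing CNG channel, detected with a potential dye at ex 535/em 590. Cells were HEK293-derived (endogenous PDE-IV) at 1000 cells/well, titrated up to 22.9 uM final.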

[5] = biological target: Cytochrome P450 2C9 (Homo sapiens) (UniProt P11712); test: qHTS Assay for Inhibitors and Substrates of Cytochrome P450 2C9 (AID 883); note: nearly all actives have a fitted effect of over 60% in size
Cytochrome P450 2C9 (Homo sapiens), sequence (P11712 whole entry, looked up): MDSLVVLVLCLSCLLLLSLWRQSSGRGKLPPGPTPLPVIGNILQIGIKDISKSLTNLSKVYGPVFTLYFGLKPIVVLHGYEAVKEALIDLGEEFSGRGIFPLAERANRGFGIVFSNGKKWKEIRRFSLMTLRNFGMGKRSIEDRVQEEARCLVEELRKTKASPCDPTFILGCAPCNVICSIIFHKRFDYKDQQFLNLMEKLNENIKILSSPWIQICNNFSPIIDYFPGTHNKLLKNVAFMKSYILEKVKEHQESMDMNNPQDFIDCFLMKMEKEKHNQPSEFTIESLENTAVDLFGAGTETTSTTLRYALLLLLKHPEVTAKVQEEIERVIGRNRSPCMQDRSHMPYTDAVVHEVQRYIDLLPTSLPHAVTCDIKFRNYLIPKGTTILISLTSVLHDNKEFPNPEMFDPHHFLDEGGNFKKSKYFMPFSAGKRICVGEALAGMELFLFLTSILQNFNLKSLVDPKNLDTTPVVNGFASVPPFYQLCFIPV
Method in brief: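 Turnover of Luciferin-H (100uM, KM) by 10nM human CYP2C9 was measured over 60 min at 37C with NADPH regeneration; inhibitors and some substrates reduce luminescence. Data normalized to sulphaphenazole 57uM.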

[6] = biological target: Cytochrome P450 2D6 (Homo sapiens) (UniProt P10635); test: qHTS Assay for Inhibitors and Substrates of Cytochrome P450 2D6 (AID 891);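 note: luciferin methyl ether substrate demethylated by CYP2D6 with NADPH regeneration; nearly all actives have a fitted effect of over 60% in size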
Cytochrome P450 2D6 (Homo sapiens), sequence (P10635 whole entry, looked up): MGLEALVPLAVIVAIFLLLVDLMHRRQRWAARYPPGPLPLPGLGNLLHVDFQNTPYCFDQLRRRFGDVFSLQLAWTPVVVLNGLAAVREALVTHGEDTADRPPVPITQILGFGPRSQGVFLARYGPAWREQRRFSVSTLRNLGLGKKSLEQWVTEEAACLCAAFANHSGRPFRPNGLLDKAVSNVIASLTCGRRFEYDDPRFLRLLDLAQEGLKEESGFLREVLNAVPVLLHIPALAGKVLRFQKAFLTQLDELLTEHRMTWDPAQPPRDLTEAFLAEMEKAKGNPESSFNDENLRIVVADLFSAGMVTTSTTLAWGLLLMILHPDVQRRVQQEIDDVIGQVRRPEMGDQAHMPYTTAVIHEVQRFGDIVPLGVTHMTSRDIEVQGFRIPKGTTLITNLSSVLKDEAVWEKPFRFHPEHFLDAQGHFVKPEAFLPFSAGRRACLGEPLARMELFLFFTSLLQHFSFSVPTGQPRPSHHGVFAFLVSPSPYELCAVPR
Method in brief: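 Human CYP2D6 (5 nM) with 30 uM Luciferin-ME EGE (at Km) in 100 mM KPO4, compound preincubated 10 min, then NADPH regeneration system for 60 min at room temperature. Luciferin read by luminescence; normalized to 1.43 uM quinidine.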

[7] = biological target: Cytochrome P450 2C19 (Homo sapiens) (UniProt P33261); test: qHTS Assay for Inhibitors and Substrates of Cytochrome P450 2C19 (AID 899); note: nearly all actives have a fitted effect of over 60% in size
Cytochrome P450 2C19 (Homo sapiens), sequence (P33261 whole entry, looked up): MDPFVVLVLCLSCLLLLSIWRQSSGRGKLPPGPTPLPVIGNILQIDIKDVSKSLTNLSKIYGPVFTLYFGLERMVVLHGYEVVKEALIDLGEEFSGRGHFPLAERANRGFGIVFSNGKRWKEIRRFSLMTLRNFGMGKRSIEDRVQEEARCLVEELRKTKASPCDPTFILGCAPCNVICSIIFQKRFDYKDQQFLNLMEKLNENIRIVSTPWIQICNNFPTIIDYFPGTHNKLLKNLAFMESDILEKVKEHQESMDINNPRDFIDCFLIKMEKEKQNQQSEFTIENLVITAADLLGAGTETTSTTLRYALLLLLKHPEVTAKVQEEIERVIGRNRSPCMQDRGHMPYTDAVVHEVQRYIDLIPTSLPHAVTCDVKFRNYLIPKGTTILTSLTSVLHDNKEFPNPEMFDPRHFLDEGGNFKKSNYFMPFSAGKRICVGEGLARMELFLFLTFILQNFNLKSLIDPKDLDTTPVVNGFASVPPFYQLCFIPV
Method in brief: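 Reactions contain 5nM enzyme, 10uM Luciferin-H EGE (KM) and 50mM KPO4; compound preincubates 10 min at 37C, NADPH regeneration starts turnover for 60 min. Luminescence after detection reagent gives activity.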

| Compound | Potency [1] | Potency [2] [µM] | Potency [3] | Potency [4] | Potency [5] | Potency [6] | Potency [7] |
| --- | --- | --- | --- | --- | --- | --- | --- |
| CC(C)C[C@@H](CC(=O)N[C@@H](CCC(=O)O)CC(=O)O)NC(=O)[C@@H]1CNCC[C@H]1NC(=O)C[C@@H](NC(=O)C[C@H](CO)NC(=O)[C@@H]1CCCC[C@H]1N)C(C)C | inactive | > 46 | inactive | inactive | inactive | inactive | inactive |
| CC(C)[C@@H](CC(=O)N[C@@H]1CCNC[C@H]1C(=O)N[C@H](CC(=O)N[C@@H](CCC(=O)O)CC(=O)O)Cc1ccccc1)NC(=O)C[C@H](Cc1c[nH]c2ccccc12)NC(=O)[C@@H]1CNCC[C@H]1N | inactive | > 46 | inactive | inactive | inactive | inactive | inactive |
| NCCC[C@@H](CC(=O)N[C@@H]1CCNC[C@H]1C(=O)N[C@H](CC(=O)N[C@@H](CCC(=O)O)CC(=O)O)Cc1c[nH]c2ccccc12)NC(=O)C[C@H](Cc1c[nH]c2ccccc12)NC(=O)[C@@H]1CCCC[C@H]1N | inactive | > 46 | inactive | inactive | inactive | inactive | inactive |
| CC(C)C[C@@H](CC(=O)N[C@@H](CCC(=O)O)CC(=O)O)NC(=O)[C@@H]1CNCC[C@H]1NC(=O)C[C@H](CCCN)NC(=O)C[C@H](Cc1ccccc1)NC(=O)[C@@H]1CNCC[C@H]1N | 31.6 µM (active) | > 46 | inactive | inactive | inactive | inactive | inactive |
| CCc1c2c(nc3cccc(SC)c13)COC2 | 2.51 µM (active) |  | inactive |  |  |  |  |
| CC(C)C[C@@H](CC(=O)N[C@H](CC(=O)N[C@@H]1CCNC[C@H]1C(=O)N[C@H](CC(=O)N[C@@H](CCC(=O)O)CC(=O)O)CC(C)C)C(C)C)NC(=O)[C@@H]1CNCC[C@H]1N | inactive | > 46 | inactive | inactive |  | inactive | inactive |
| CC(C)C[C@@H](CC(=O)N[C@@H](CCCN)CC(=O)N[C@@H]1CCNC[C@H]1C(=O)N[C@H](CC(=O)N[C@@H](CCC(=O)O)CC(=O)O)Cc1c[nH]c2ccccc12)NC(=O)[C@@H]1CCCC[C@H]1N | inactive | > 46 | inactive | inactive |  | inactive | inactive |
| CC(C)[C@@H](CC(=O)N[C@@H]1CCCC[C@H]1C(=O)N[C@H](CC(=O)N[C@@H](CCC(=O)O)CC(=O)O)Cc1ccccc1)NC(=O)C[C@H](CO)NC(=O)[C@@H]1CNCC[C@H]1N | inactive | > 46 |  | inactive |  | inactive | inactive |
| CC(C)C[C@@H](CC(=O)N[C@H](CC(=O)N[C@@H]1CCCC[C@H]1C(=O)N[C@H](CC(=O)N[C@@H](CCC(=O)O)CC(=O)O)Cc1c[nH]c2ccccc12)C(C)C)NC(=O)[C@@H]1CNCC[C@H]1N | inactive | > 46 |  | inactive | inactive | inactive |  |
| NCCC[C@@H](CC(=O)N[C@@H]1CCCC[C@H]1C(=O)N[C@H](CC(=O)N[C@@H](CCC(=O)O)CC(=O)O)Cc1ccccc1)NC(=O)C[C@H](CO)NC(=O)[C@@H]1CNCC[C@H]1N | inactive | > 46 | inactive |  |  | inactive | inactive |
